# Measured values published in PubChem BioAssay (NCATS).
# Records with an inconclusive call do not appear. A call without a number means that no potency is given here. Activity calls are given as the source filed them. Calls follow the shape of the dose curve; as a rule, active = well fitted curve in the direction sought with a large enough effect; inconclusive = small, poorly fitted or top-dose-only effect, or another doubt; inactive = no such curve, though single readings can be large; an effect the other way counts as inactive or inconclusive.
# What was measured:
# [1] = qHTS for ATAD5 Agonist screened against the NCATS CANVASS Library (AID 1347367);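 also: luciferase reporter driven by ATAD5 which rises upon DNA damage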
# In short: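 Step one plated reporter cells and let them acclimate 5hr. Step two pinned compounds with MMS as positive and 0.46% DMSO as negative control. After 16hr incubation, fluorescence viability then luminescence were read.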
# [2] = MCF7 Cancer Cell Toxicity qHTS against the NCATS CANVASS Library (AID 1347369); also: series mostly up to about 46 µM
# In short: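 Cytotoxicity is measured by ATP content: MCF7 cells at 500 per well receive an 11-point compound series and, after 72 hr at 37C, are lysed with CellTiterGlo for luminescence.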
# [3] = qHTS for ATAD5 Antagonist screened against the NCATS CANVASS Library (AID 1347370);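 also: HEK293T cells carrying an ATAD5 luciferase reporter co-treated with 10 µM 5-fluorouridine; series mostly up to about 46 µM; nearly all actives have a fitted effect of over 65% in size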
# In short: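 Compounds (11-point) co-dosed with 10 µM 5-FUrd for 16 h at 37 °C onto HEK293T-ATAD5 luciferase reporter cells. Viability measured by CellTiter-Fluor fluorescence, then ATAD5 reporter signal by luminescence.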
# [4] = J3T Cancer Cell Toxicity qHTS against the NCATS CANVASS Library (AID 1347371);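 also: J3T is a canine glioma cancer cell line seeded at 500 cells per well; series mostly up to about 46 µM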
# In short: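 Luminescence from CellTiterGlo, reporting cellular ATP, serves as the viability measure after 72 hr compound treatment of J3T canine glioma cells seeded at 500 cells/well.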
# [5] = molecular target: Nuclear receptor subfamily 1 group I member 3 (Homo sapiens) (UniProt Q14994); assay: qHTS for Constitutive Androstane Receptor (CAR) Antagonist screened against the NCATS CANVASS Library (AID 1347372);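 also: cells stimulated with 50 nM CITCO agonist so inhibition reflects antagonism; luciferase from CYP2B6 promoter reporter driven by hCAR in HepG2 cells; series mostly up to about 46 µM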
# Chain of Nuclear receptor subfamily 1 group I member 3 (Homo sapiens) (Q14994 whole entry, looked up): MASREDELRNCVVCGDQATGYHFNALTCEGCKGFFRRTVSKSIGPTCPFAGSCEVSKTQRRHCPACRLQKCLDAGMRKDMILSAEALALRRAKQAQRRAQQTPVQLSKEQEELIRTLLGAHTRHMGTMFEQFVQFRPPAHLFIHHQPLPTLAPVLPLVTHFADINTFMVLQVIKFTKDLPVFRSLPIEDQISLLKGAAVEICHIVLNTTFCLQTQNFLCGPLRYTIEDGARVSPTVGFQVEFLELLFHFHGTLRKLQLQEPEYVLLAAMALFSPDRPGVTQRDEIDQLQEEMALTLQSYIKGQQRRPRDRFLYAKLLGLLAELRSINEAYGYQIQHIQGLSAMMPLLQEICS
# In short: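 Cells were seeded and left 4hr to attach, then received compound at 11 concentrations and 50 nM CITCO. Following 24hr incubation, fluorescence viability and luciferase luminescence were read sequentially.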
# [6] = molecular target: Nuclear receptor subfamily 1 group I member 3 (Homo sapiens) (UniProt Q14994); assay: qHTS for Constitutive Androstane Receptor (CAR) Agonist screened against the NCATS CANVASS Library (AID 1347373);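 also: every well also contained 1.5 µM PK11195 alongside the test compound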
# In short: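 Cells were plated and allowed to attach for 4hr, then dosed with compound in an 11-point series alongside 1.5uM PK11195. After 24hr at 37C, viability was measured fluorometrically and CAR-driven CYP2B6 reporter luminescence was recorded.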
# [7] = qHTS for Hypoxia signaling pathway (HIF-1) antagonists against the NCATS CANVASS Library (AID 1347374);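 also: HRE-bla ME-180 cells stimulated with cobalt chloride to stabilize HIF-1alpha; series mostly up to about 38 µM; nearly all actives have a fitted effect of over 60% in size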
# In short: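 Antagonism scored as loss of CoCl2-driven (60 uM stock added) HRE beta-lactamase signal, read by CCF4 FRET at 460/530 nm. Compounds were tested in an 11-point series on ME-180 reporter cells for 17 hrs at 37C, with parallel CellTiter-Glo cytotoxicity.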
# [8] = 10-beta competent E. coli microbial cell viability qHTS against the NCATS CANVASS Library (AID 1347376); also: series mostly up to about 46 µM
# In short: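 Bacterial suspension diluted to 0.2 OD was dosed with compounds, 11-point series, then held overnight at 37C. BacTiter-Glo reagent was added, and after 20 min at room temperature ATP-dependent luminescence was measured.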
# [9] = DH5-alpha competent E. coli microbial cell viability qHTS against the NCATS CANVASS Library (AID 1347377); conditions: outcome: dose series up to 46.1 µM unless noted
# In short: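 Bacteria were dispensed at 0.2 OD, then compounds were pin-transferred. Plates were incubated overnight at 37C, after which BacTiter-Glo was added and luminescence measured 20 min later.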
# [10] = qHTS for H2AX Agonists against the NCATS CANVASS Library (AID 1347378);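 also: phospho-H2AX S139 level in CHO-K1 lysates by TR-FRET emission ratio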
# In short: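 Following overnight seeding, CHO-K1 cells are incubated with a concentration series of compound for 3 hr at 37C (final DMSO 0.76%). Cells are then lysed, detection antibodies added, and emission ratio 665/620 nm recorded after 24 hr at room temperature.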
# [11] = qHTS for Inflammasome Signaling Inhibitors: IL-1-beta AlphaLISA screen against the NCATS CANVASS Library (AID 1347379);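 also: human THP-1 cells primed with LPS then triggered with ATP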
# In short: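 Secreted IL-1B from human THP-1 cells quantified by AlphaLISA 16 hr after compound addition (final up to 57.5 uM). A 1 hr compound pretreatment preceded inflammasome activation with 250 ng/mL LPS plus 1.25 mM ATP (final).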
# [12] = qHTS for Antimalaria activity screened against the NCATS CANVASS Library (AID 1347380);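 also: Plasmodium falciparum strain Dd2 asexual parasites grown in red blood cells; series mostly up to about 29 µM; nearly all actives have a fitted effect of over 40% in size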
# In short: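 Compounds are titrated over 11 concentrations onto Dd2 parasite cultures (0.3% parasitemia, 2.5% hematocrit). Growth over 72 h at 37C in low oxygen is measured as SYBR Green DNA fluorescence after lysis.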
# [13] = Inflammasome Signaling qHTS Counterscreen: IL-1-beta AlphaLISA counterscreen against the NCATS CANVASS Library (AID 1347381);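 also: cell-free check with purified IL-1β in medium and no THP-1 cells; series mostly up to about 57 µM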
# In short: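 Purified IL-1-beta (4 pg/well) + compound, 11-pt conc. series; acceptor beads 6 ug/mL + biotin-Ab 0.6 nM final, 1 h RT; SA-donor 24 ug/ml final, 30 min dark RT; read ex 680/em 615.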
# [14] = Cytotoxicity qHTS for assessment of Hepg2 cells membrane integrity screened against the NCATS CANVASS Library (AID 1347387)
# In short: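 Cells were seeded at 2000 per well and left overnight to attach. Compounds were pin-transferred to give 0.59 nM - 46 uM in an 11-point series and incubated 5 hr at 37C. CytoTox-ONE reagent was added and, after 10 min at room temperature, fluorescence (ex 560, em 590 nm) was read.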
# [15] = qHTS for Activators of p53 Stress Response Pathway screened against the NCATS CANVASS Library (AID 1347388)
# In short: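 p53RE-bla HCT-116 cells (4000/well) were plated 5 h at 37C, exposed to compounds for 16 h at 37C over an 11-point concentration series, then loaded with CCF4 for 2 h at room temperature; 460/530 nm emission ratio read.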
# [16] = qHTS assay for small molecule disruptors of mitochondrial membrane potential screened against the NCATS CANVASS Library (AID 1347389); also: series mostly up to about 46 µM; nearly all actives have a fitted effect of over 60% in size
# In short: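 Mitochondrial depolarization in HepG2 cells is scored as a falling aggregate-to-monomer fluorescence ratio after 1 hr compound exposure and 30 min staining with Mito-MPS dye at 37C, each compound tested as an 11-point titration.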
# [17] = Secretion counterscreen for inhibitors of the SERCaMP assay screened against the NCATS CANVASS Library (AID 1347390);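 also: light from luciferase secreted into medium read as a measure of general secretion; series mostly up to about 77 µM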
# In short: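 Counterscreen identifying compounds that disrupt secretion, using SH-SY5Y cells with a constitutively secreted Gaussia luciferase reporter. A 20 h compound exposure (top 77 uM) precedes luminescent detection with coelenterazine.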
# [18] = qHTS for activators of dead-cell proteases activity screened against the NCATS CANVASS Library (AID 1347392);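 also: luminescence from protease leaking out of membrane-damaged cells cleaving impermeant substrate; rising signal means more cytotoxicity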
# In short: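 Cytotoxicity in HepG2 cells was assessed by released protease cleaving AAF-aminoluciferin, with luminescence as signal. Exposure lasted 5 h at 37C across an 11-point series.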
# [19] = qHTS for inhibitors of ER calcium dysfunction: SERCaMP assay screened against the NCATS CANVASS Library (AID 1347393); also: potency is read from the fitted curve at half-maximal effect; nearly all actives have a fitted effect of over 40% in size
# In short: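 qHTS in SH-SY5Y reporter cells: 16 h compound pretreatment, 4 h thapsigargin, then secreted Gaussia luciferase measured by luminescence.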
# [20] = Vero-766 cells viability qHTS against the NCATS CANVASS Library: Counterscreen for Zika virus inhibition assay (AID 1347394); also: series mostly up to about 46 µM; nearly all actives have a fitted effect of over 60% in size
# In short: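 This cytotoxicity counterscreen uses African green monkey Vero 766 cells in the absence of Zika virus. Compounds are incubated with cells for 72 h, and ATP-based luminescence reports viability.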
# [21] = qHTS for inhibitors of Wild type Zika virus screened against the NCATS CANVASS Library (AID 1347396);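 also: ATP luminescence of surviving cells so rescue from viral cell killing; series mostly up to about 46 µM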
# In short: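 Luminescent CellTiter Glo read-out of virus-induced cytotoxicity, 72 h post-infection, in Vero 766 cells. Compounds were tested at 11 concentrations; uninfected, vehicle-treated wells defined 100% inhibition.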
# [22] = Viability qHTS for inhibitors of the SERCaMP assay screened against the NCATS CANVASS Library (AID 1347400); also: series mostly up to about 92 µM; nearly all actives have a fitted effect of over 70% in size
# In short: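 Seed SH-SY5Y-GLuc SERCaMP MJH297 cells at 1000 per well, incubate 4 h, add compounds across an 11-point range, incubate 48 h at 37C, then add CellTiter-Glo and read luminescence.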
# [23] = Redox Reaction Profiling qHTS: Assay Interference Panel against the NCATS CANVASS Library (AID 1347401)
# In short: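 Quantitative HTS over an 11-point series was run in HEPES pH 7.3 with 50 mM NaCl, 200 uM DTT and 5 uM resazurin. Initial and 15-min resorufin fluorescence readings were taken.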
structure (smiles),measurement,setting,value
C/C=C/c1cc(OC)c2c(c1)[C@@H](C)[C@H](c1ccc(O)c(OC)c1)O2,Potency,[1],inactive
same,Potency,[2],inactive
same,Potency,[3],inactive
same,Potency,[4],inactive
same,Potency,[5],inactive
same,outcome,[6],inactive
same,Potency,[7],inactive
same,outcome,[8],inactive
same,outcome,[9],inactive
same,Potency,[10],inactive
same,Potency,[11],inactive
same,Potency,[12],inactive
same,outcome,[13],inactive
same,outcome,[14],inactive
same,Potency,[15],inactive
same,Potency,[16],inactive
same,Potency,[17],inactive
same,Potency,[18],inactive
same,Potency,[19],24.3 µM (active)
same,Potency,[20],inactive
same,Potency,[21],inactive
same,Potency,[22],inactive
same,Potency,[23],inactive
